# Laboratory results taken from PubChem BioAssay AID720602 (Broad Institute, 2013).
# Results with a measured potency or affinity are listed apart. Active and inactive are the calls of the source.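 How the source made its calls: active means signal drop at all three exposure times, half-maximal concentration at most twice the top valid dose; inconclusive means exposure times give differing calls; inactive means inactive at every exposure time.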
# Test: LOX IMVI melanoma cell viability loss, dose response, HRAS target identification, CellTiter-Glo ATP luminescence, 8/24/48 h, dry powder (AID 720602)
row,Structure (SMILES),outcome
1,Cc1onc(C(=O)N2CCN(C(c3ccncc3)c3ccncc3)CC2)c1[N+](=O)[O-],inactive
2,CCC(=O)N(c1ccc(OC)c(Cl)c1)C(C(=O)NCCc1ccccc1)c1cccs1 (configuration not stated),inactive
